In PubChem BioAssay AID1159580 (chemical genetic matrix, 2015):
In all, about 5,500 compounds went through this assay and about 2,000 (36%) were called active. Another 18% or so got no clear call; they are omitted. Cut-off read from the data, not from the text of the source: active = normalized growth mostly below about 0.91 (no sharp cut-off); inconclusive = no clear call, values can overlap the other calls; inactive = mostly above about 0.92. This is one part of the list.

Test: chemical genetic growth profiling, strain panel (AID 1159580);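 note: tested at 20 µM; growth read once vehicle control cultures reached saturation at 30 °C; 1 = growth at the plate median or of vehicle wells; lower values mean less growth of the strain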
Conditions: growth OD

Measured: normalized growth

C[C@H]1CC2C([C@@H](O)C[C@@]3(C)C2CC[C@]3(O)C(=O)CO)[C@@]2(C)C=CC(=O)C=C12 (some centres not stated)
inactive: S. cerevisiae deletion strains, locus YJR075W, strain HOC1, stronger effect = lower value 1.01 | S. cerevisiae deletion strains, locus YKL009W, strain mrt4, stronger effect = lower value 0.997 | S. cerevisiae deletion strains, locus YKL068W, stronger effect = lower value 0.999 | S. cerevisiae deletion strains, locus YKL085W, strain MDH1 (second series), stronger effect = lower value 1 | S. cerevisiae deletion strains, locus YKL085W, strain MDH1, stronger effect = lower value 1 | S. cerevisiae deletion strains, locus YKL160W, strain elf1, stronger effect = lower value 0.975 | S. cerevisiae deletion strains, locus YKL190W, strain CNB1, stronger effect = lower value 0.995 | S. cerevisiae deletion strains, locus YKR001C, strain vps1, stronger effect = lower value 1.02 | S. cerevisiae deletion strains, locus YKR026C, strain gcn3, stronger effect = lower value 0.999 | S. cerevisiae deletion strains, locus YKR091W, strain srl3, stronger effect = lower value 1.01 | S. cerevisiae deletion strains, locus YLL001W, strain dnm1, stronger effect = lower value 0.96 | S. cerevisiae deletion strains, locus YLL026W, stronger effect = lower value 0.982 | S. cerevisiae deletion strains, locus YLL041C, strain sdh2, stronger effect = lower value 1.01 | S. cerevisiae deletion strains, locus YLR027C, strain aat2, stronger effect = lower value 0.985 | S. cerevisiae deletion strains, locus YLR039C, strain RIC1, stronger effect = lower value 0.982 | S. cerevisiae deletion strains, locus YLR058C, strain SHM2, stronger effect = lower value 0.999 | S. cerevisiae deletion strains, locus YLR102C, strain apc9, stronger effect = lower value 1.02 | S. cerevisiae deletion strains, locus YLR113W, strain HOG1, stronger effect = lower value 1.03 | S. cerevisiae deletion strains, locus YLR221C, strain rsa3, stronger effect = lower value 1.01 | S. cerevisiae deletion strains, locus YLR258W, strain gsy2, stronger effect = lower value 1.01 | S. cerevisiae deletion strains, locus YLR262C, strain YPT6 (second series), stronger effect = lower value 0.968 | S. cerevisiae deletion strains, locus YLR262C, strain YPT6, stronger effect = lower value 0.996 | S. cerevisiae deletion strains, locus YLR268W, strain sec22, stronger effect = lower value 1.07 | S. cerevisiae deletion strains, locus YLR320W, strain mms22, stronger effect = lower value 0.989 | S. cerevisiae deletion strains, locus YLR330W, strain CHS5, stronger effect = lower value 0.999 | S. cerevisiae deletion strains, locus YLR342W, strain FKS1 (second series), stronger effect = lower value 1.01 | S. cerevisiae deletion strains, locus YLR342W, strain FKS1, stronger effect = lower value 0.985 | S. cerevisiae deletion strains, locus YLR357W, strain rsc2, stronger effect = lower value 0.996 | S. cerevisiae deletion strains, locus YLR370C, strain arc18, stronger effect = lower value 0.992 | S. cerevisiae deletion strains, locus YLR371W, strain rom2, stronger effect = lower value 1.01 | S. cerevisiae deletion strains, locus YLR384C, strain iki3, stronger effect = lower value 0.996 | S. cerevisiae deletion strains, locus YLR418C, strain cdc73, stronger effect = lower value 1.01 | S. cerevisiae deletion strains, locus YML016C, strain PPZ1, stronger effect = lower value 1.01 | S. cerevisiae deletion strains, locus YML032C, strain rad52, stronger effect = lower value 1.04 | S. cerevisiae deletion strains, locus YML120C, strain ndi1, stronger effect = lower value 0.973 | S. cerevisiae deletion strains, locus YML124C, strain tub3, stronger effect = lower value 1.01 | S. cerevisiae deletion strains, locus YMR058W, strain fet3, stronger effect = lower value 0.994 | S. cerevisiae deletion strains, locus YMR078C, strain ctf18, stronger effect = lower value 1.01 | S. cerevisiae deletion strains, locus YMR125W, strain sto1, stronger effect = lower value 1.01 | S. cerevisiae deletion strains, locus YMR129W, stronger effect = lower value 1 | S. cerevisiae deletion strains, locus YMR205C, strain PFK2, stronger effect = lower value 0.993 | S. cerevisiae deletion strains, locus YMR223W, strain ubp8, stronger effect = lower value 0.986 | S. cerevisiae deletion strains, locus YMR231W, strain pep5, stronger effect = lower value 0.991 | S. cerevisiae deletion strains, locus YMR263W, strain SAP30, stronger effect = lower value 1 | S. cerevisiae deletion strains, locus YMR307W, strain GAS1, stronger effect = lower value 1 | S. cerevisiae deletion strains, locus YNL067W, strain RPL9B, stronger effect = lower value 1.03 | S. cerevisiae deletion strains, locus YNL071W, strain lat1, stronger effect = lower value 1 | S. cerevisiae deletion strains, locus YNL128W, strain TEP1, stronger effect = lower value 0.982 | S. cerevisiae deletion strains, locus YNL153C, strain GIM3, stronger effect = lower value 1.01 | S. cerevisiae deletion strains, locus YNL183C, strain NPR1, stronger effect = lower value 0.994 | S. cerevisiae deletion strains, locus YNL209W, strain ssb2, stronger effect = lower value 1.02 | S. cerevisiae deletion strains, locus YNL233W, strain BNI4, stronger effect = lower value 1.01 | S. cerevisiae deletion strains, locus YNL248C, strain rpa49, stronger effect = lower value 1.01 | S. cerevisiae deletion strains, locus YNL250W, strain rad50, stronger effect = lower value 1.01 | S. cerevisiae deletion strains, locus YNL271C, strain bni1, stronger effect = lower value 1.01 | S. cerevisiae deletion strains, locus YNL298W, strain CLA4, stronger effect = lower value 1.01 | S. cerevisiae deletion strains, locus YNL307C, strain MCK1, stronger effect = lower value 1.02 | S. cerevisiae deletion strains, locus YNL322C, strain KRE1 (second series), stronger effect = lower value 1 | S. cerevisiae deletion strains, locus YNL322C, strain KRE1, stronger effect = lower value 0.992 | S. cerevisiae deletion strains, locus YNR049C, strain mso1, stronger effect = lower value 1 | S. cerevisiae deletion strains, locus YNR052C, strain pop2, stronger effect = lower value 1.02 | S. cerevisiae deletion strains, locus YOL006C, strain TOP1, stronger effect = lower value 1.04 | S. cerevisiae deletion strains, locus YOL012C, strain htz1 1.61 | S. cerevisiae deletion strains, locus YOL147C, strain pex11, stronger effect = lower value 1.01 | S. cerevisiae deletion strains, locus YOR001W, strain rrp6, stronger effect = lower value 0.966 | S. cerevisiae deletion strains, locus YOR061W, strain CKA2, stronger effect = lower value 1 | S. cerevisiae deletion strains, locus YOR069W, strain VPS5, stronger effect = lower value 1 | S. cerevisiae deletion strains, locus YOR070C, strain gyp1, stronger effect = lower value 1 | S. cerevisiae deletion strains, locus YOR080W, strain dia2, stronger effect = lower value 0.986 | S. cerevisiae deletion strains, locus YOR083W, strain WHI5, stronger effect = lower value 0.959 | S. cerevisiae deletion strains, locus YOR106W, strain vam3, stronger effect = lower value 0.987 | S. cerevisiae deletion strains, locus YOR136W, strain idh2, stronger effect = lower value 1.01 | S. cerevisiae deletion strains, locus YOR144C, strain elg1, stronger effect = lower value 1.01 | S. cerevisiae deletion strains, locus YOR184W, strain ser1, stronger effect = lower value 1 | S. cerevisiae deletion strains, locus YOR231W, strain MKK1, stronger effect = lower value 1.02 | S. cerevisiae deletion strains, locus YOR265W, strain rbl2, stronger effect = lower value 0.995 | S. cerevisiae deletion strains, locus YOR270C, strain vph1, stronger effect = lower value 1.02 | S. cerevisiae deletion strains, locus YOR290C, strain snf2, stronger effect = lower value 1 | S. cerevisiae deletion strains, locus YOR316C, strain cot1, stronger effect = lower value 1.01 | S. cerevisiae deletion strains, locus YPL051W, strain arl3, stronger effect = lower value 0.988 | S. cerevisiae deletion strains, locus YPL055C, strain LGE1, stronger effect = lower value 0.982 | S. cerevisiae deletion strains, locus YPL078C, strain atp4, stronger effect = lower value 0.959 | S. cerevisiae deletion strains, locus YPL106C, strain sse1, stronger effect = lower value 1.02 | S. cerevisiae deletion strains, locus YPL240C, strain hsp82, stronger effect = lower value 1.01 | S. cerevisiae deletion strains, locus YPL241C, strain CIN2, stronger effect = lower value 0.996 | S. cerevisiae deletion strains, locus YPL256C, strain CLN2, stronger effect = lower value 1.1 | S. cerevisiae deletion strains, locus YPR119W, strain clb2, stronger effect = lower value 1.01 | S. cerevisiae deletion strains, locus YPR141C, strain kar3, stronger effect = lower value 1.01 | S. cerevisiae deletion strains, locus YPR163C, strain tif3, stronger effect = lower value 1.02 | S. cerevisiae deletion strains, locus YPR167C, strain met16, stronger effect = lower value 1.01 | S. cerevisiae deletion strains, strain wtn01, stronger effect = lower value 1.03 | S. cerevisiae strains, strain wild type, stronger effect = lower value 0.998
